The nature of assay [1]: P-glycoprotein substrates identified in KB-8-5-11 adenocarcinoma cell line, qHTS therapeutic library screen (AID 1346987). Further: nearly all actives have a fitted effect of over 65% in size. Further: potency means the concentration at half of the fitted maximal effect. The essentials: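 In this qHTS, P-gp-rich KB-8-5-11 cells received library compounds across a concentration range. Viability was quantified by luminescence after 72 h at 37 degree C.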
For orientation: Quantitative high-throughput screening tests each substance at several concentrations.

The test system of assay [2] is Zika virus NS2B-NS3 protease (unlinked complex). The assay can be described thus: Primary screen GU Rhodamine qHTS for Zika virus inhibitors: Unlinked NS2B-NS3 protease assay (AID 1347159). Further: on the % scale 0 is the no-effect control and ±100 the full control effect; nearly all actives have a fitted effect of over 60% in size. A digest of the protocol: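 Buffer 10 mM Tris-HCl pH 8.0, 0.01% Tween 20. Unlinked protease 25 nM; compound preincubation 15 min, RT, protected from light. Substrate Rhod110, 1.5 microM; ~15% conversion in 15 min.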

Assay [3] can be described thus: Primary qHTS for inhibitors of nuclear receptor binding SET domain protein 2 (NSD2) in an RCH-ACV wild type WT cells (2C) (AID 1645877). Further: nearly all actives have a fitted effect of over 70% in size. Further: potency means the concentration at half of the fitted maximal effect.
Assay [4] in a line: Primary redox qHTS assay for identification of artifact compounds. (AID 1845223).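 Further: 0% = DMSO and 100% = reference compound.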 A digest of the protocol: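 Redox-cycling detection via DTT (250 uM final) oxidation coupled to Amplex Red (25 uM)/HRP (250 mU/mL) in HBSS. 15 min preincubation plus 30 min after DTT, room temperature. Ex/Em 525/598 nm; 4-parameter Hill fit against DMSO and 10 uM DA3003.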
Another assay relates to CAOV3. The assay can be described thus: Primary qHTS to identify gynecologic anti-cancer compounds using libraries of approved drugs and bioactive compounds (AID 1345084). Further: nearly all actives have a fitted effect of over 55% in size. Further: potency means the concentration at half of the fitted maximal effect. As to conditions: Gynecologic cancer cell panel viability, ATPlite luminescence, 48 h; series mostly up to 57.5 µM. The essentials: (§1)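 48 h compound exposure at 37 C, 5% CO2; five-point qHTS. ATPlite luminescence readout of cell ATP.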

Another assay deals with HeLa. The assay is described as above. As to conditions: Gynecologic cancer cell panel viability, ATPlite luminescence, 48 h; series mostly up to 57.5 µM. A digest of the protocol: as §1
On the technique in general: Cellular ATP, detected with luciferase, serves as a proxy for viable cell number.

The subject of another assay is KB-3-1. The assay can be described thus: Cytotoxic Profiling of Annotated Libraries Using Quantitative High-Throughput Screening (AID 1296008). Further: potency means the concentration at half of the fitted maximal effect; nearly all actives have a fitted effect of over 60% in size. Conditions: Five cell lines viability, CellTiter-Glo ATP luminescence, 48-72 h; max response: stronger effect = lower value. The essentials:
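Cells exposed to compounds for 48 or 72 hr at 37 degrees Celsius. Viability read as ATP-coupled luminescence with CellTiter-Glo after 10 min at room temperature.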

The next assay relates to JEG-3. The assay can be described thus: Primary qHTS to identify gynecologic anti-cancer compounds using libraries of approved drugs and bioactive compounds (AID 1345084). Further: nearly all actives have a fitted effect of over 55% in size. Further: potency means the concentration at half of the fitted maximal effect. As to conditions: Gynecologic cancer cell panel viability, ATPlite luminescence, 48 h; series mostly up to 57.5 µM. The essentials:
as §1

The target in assay [5] is Cytochrome P450 2D6 (Homo sapiens) (UniProt P10635). Kind of assay: Cytochrome P450 family 2 subfamily D member 6 (CYP2D6) small molecule antagonists: luciferase biochemical (cell-free) qHTS assay (AID 1645840; active means well fitted curve in the direction sought with a large enough effect in the repeat runs; an effect the other way counts as inactive or inconclusive; further: on the % scale 0 is the no-effect control and ±100 the full control effect; nearly all actives have a fitted effect of over 55% in size). A digest of the protocol:
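P450-Glo CYP2D6 system: proluciferin substrate converted by enzyme to luciferin, read by luminescence proportional to activity. Enzyme-substrate mix with compound 10 min at room temperature, then NADPH regeneration 1 h before detection reagent.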

In a further assay the test system is NIH3T3. The assay can be described thus: qHTS assay to identify novel small-molecules to repurpose for Merkel cell carcinoma treatment (AID 1296009). Further: nearly all actives have a fitted effect of over 60% in size. As to conditions: MCC and control cell lines, CellTiter-Glo viability, 72 h; at 44.8 µM (top of the series) unless noted. A digest of the protocol:
(§2)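 CellTiter-Glo luminescence after 72 hr compound exposure at 37 degree celsius gave cell viability. Libraries NPC and MIPE were run as 8- and 11-point dose responses; RLUs normalized to DMSO (negative) and no-cell (cytotoxicity) controls.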

Another assay deals with SKOV3. The assay can be described thus: Primary qHTS to identify gynecologic anti-cancer compounds using libraries of approved drugs and bioactive compounds (AID 1345084). Further: nearly all actives have a fitted effect of over 55% in size. Further: potency means the concentration at half of the fitted maximal effect. As to conditions: Gynecologic cancer cell panel viability, ATPlite luminescence, 48 h; series mostly up to 57.5 µM. The essentials: as §1
The subject of a further assay is HACAT. Kind of assay: qHTS assay to identify novel small-molecules to repurpose for Merkel cell carcinoma treatment (AID 1296009). Further: nearly all actives have a fitted effect of over 60% in size. As to conditions: MCC and control cell lines, CellTiter-Glo viability, 72 h; at 44.8 µM (top of the series) unless noted. A digest of the protocol: as §2
Assay [6] has as its target Cytochrome P450 2C9 (Homo sapiens) (UniProt P11712). Kind of assay: Cytochrome P450 family 2 subfamily C member 9 (CYP2C9) small molecule antagonists: luciferase biochemical (cell-free) qHTS assay (AID 1645842; active means well fitted curve in the direction sought with a large enough effect in the repeat runs; an effect the other way counts as inactive or inconclusive). The essentials: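 P450-Glo CYP2C9 system: proluciferin substrate with enzyme in mix containing 0.4% BSA, 10 min at room temperature, then NADPH regeneration solution added and incubated 1 h at 37C. Detection reagent stopped reaction; luminescence read after 20 min as RLU.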

Assay [7] deals with Guanidinoacetate N-methyltransferase (Homo sapiens) (UniProt Q14353). Kind of assay: Confirmatory Screen for Target Class Profiling of Small Molecule Inhibitors of Methyltransferases (AID 1745852; calls by dose curve; further: potency means the concentration at half of the fitted maximal effect). As to conditions: activity change, negative = inhibition: at 57.3 µM (top of the series) unless noted.
Assay [8] deals with Nicotinamide N-methyltransferase (Homo sapiens) (UniProt P40261). Described as above. As to conditions: MTase-Glo luminescence, SAH detection, recombinant enzyme; measured here: NNMT max response; stronger effect = lower value.
The next assay deals with CRL-7250. Kind of assay: qHTS assay to identify novel small-molecules to repurpose for Merkel cell carcinoma treatment (AID 1296009). Further: nearly all actives have a fitted effect of over 60% in size. Conditions: MCC and control cell lines, CellTiter-Glo viability, 72 h; series mostly up to 92 µM. The essentials:
as §2

Assay [9] can be described thus: P-glycoprotein substrates identified in KB-3-1 adenocarcinoma cell line, qHTS therapeutic library screen (AID 1346986). Further: nearly all actives have a fitted effect of over 60% in size. A digest of the protocol: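 Viability by CellTiter-Glo after 72 h compound exposure at 37 degree C, 5% CO2. Cytotoxic call: curve class -1.1 to -2.4, maximum response >50%, AC50 < 10 uM, compared across KB-3-1 and P-gp-overexpressing KB-8-5-11.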

Results filed as inconclusive are left out. Active and inactive are the calls of the source. Unless noted, the call rests on the fitted dose curve; in most records, active means well fitted curve in the direction sought with a large enough effect; inconclusive means small, poorly fitted or top-dose-only effect, or another doubt; inactive means no such curve, though single readings can be large; an effect the other way counts as inactive or inconclusive. *1 amine or outer side, *2 acyl side, *3 side chain or, on linkers, in order; H or OH if unused. Where a SMILES comes first, the peptide text is derived from it. [ ]: non-standard residue; d: D form. X7 = O=C([C@@H](CC(O)CCl)O[*:1])[*:2]; aIle = CC[C@@H](C)[C@H](N)C(=O)O; NMeV = CN[C@H](C(=O)O)C(C)C; NMeA = CN[C@@H](C)C(=O)O; βAla = NCCC(=O)O

Sequence of Cytochrome P450 2D6 (Homo sapiens) (P10635 whole entry, looked up): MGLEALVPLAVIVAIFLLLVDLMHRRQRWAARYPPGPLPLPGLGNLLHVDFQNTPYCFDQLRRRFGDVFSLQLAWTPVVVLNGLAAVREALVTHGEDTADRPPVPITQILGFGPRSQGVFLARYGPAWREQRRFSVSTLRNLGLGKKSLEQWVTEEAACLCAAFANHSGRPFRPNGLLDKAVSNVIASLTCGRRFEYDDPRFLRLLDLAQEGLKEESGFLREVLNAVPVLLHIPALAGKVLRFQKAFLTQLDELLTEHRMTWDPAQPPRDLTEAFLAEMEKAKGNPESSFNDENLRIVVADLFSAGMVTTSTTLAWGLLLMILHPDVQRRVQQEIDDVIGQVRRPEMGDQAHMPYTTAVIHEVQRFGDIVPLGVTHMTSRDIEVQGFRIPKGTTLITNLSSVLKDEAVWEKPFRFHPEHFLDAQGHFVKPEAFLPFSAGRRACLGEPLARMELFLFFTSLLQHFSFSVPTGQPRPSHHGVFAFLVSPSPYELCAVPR
Sequence of Nicotinamide N-methyltransferase (Homo sapiens) (P40261 whole entry, looked up): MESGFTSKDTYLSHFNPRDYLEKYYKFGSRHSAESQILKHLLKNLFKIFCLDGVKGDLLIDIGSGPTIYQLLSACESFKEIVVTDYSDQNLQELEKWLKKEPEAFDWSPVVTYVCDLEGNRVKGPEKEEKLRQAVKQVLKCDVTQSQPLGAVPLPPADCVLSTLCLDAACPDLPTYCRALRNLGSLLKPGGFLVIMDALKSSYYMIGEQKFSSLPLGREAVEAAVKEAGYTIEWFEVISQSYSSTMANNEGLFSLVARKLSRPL
Sequence of Cytochrome P450 2C9 (Homo sapiens) (P11712 whole entry, looked up): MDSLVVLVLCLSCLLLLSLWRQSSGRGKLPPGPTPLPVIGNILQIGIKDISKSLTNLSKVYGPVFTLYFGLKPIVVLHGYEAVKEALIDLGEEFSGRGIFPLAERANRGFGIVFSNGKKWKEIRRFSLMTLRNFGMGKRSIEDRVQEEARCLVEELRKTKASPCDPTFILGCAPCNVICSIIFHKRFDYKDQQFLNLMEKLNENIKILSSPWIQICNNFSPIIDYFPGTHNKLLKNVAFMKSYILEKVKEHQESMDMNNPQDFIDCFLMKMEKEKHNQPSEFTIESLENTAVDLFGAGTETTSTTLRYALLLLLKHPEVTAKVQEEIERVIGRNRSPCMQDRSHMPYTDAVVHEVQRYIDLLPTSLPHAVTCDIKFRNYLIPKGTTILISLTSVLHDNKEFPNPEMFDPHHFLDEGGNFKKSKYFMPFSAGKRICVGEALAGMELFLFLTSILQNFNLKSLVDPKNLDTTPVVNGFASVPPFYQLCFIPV

For `CC(=O)OC[C@]12C[C@H](OC(=O)CC(C)C)C(C)=C[C@H]1O[C@@H]1[C@H](O)C[C@@]2(C)[C@]12CO2`, the Potency in assay [1] was 0.709 µM (active); in assay [3], 0.317 µM (active); in the assay with CAOV3 it was 4.47 µM (active); in the assay on HeLa, 3.98 µM (active). The Potency result in assay [2] and in assay [4] was “inactive” in each case.

In the case of `C=C1[C@@H](C)[C@H]2[C@H](Cc3ccccc3)NC(=O)[C@]23[C@H](OC(C)=O)/C=C/[C@](C)(O)C(=O)[C@@H](C)C/C=C/[C@H]3[C@@H]1O`, the Potency in assay [1] is 9.2 µM (active); in assay [3] it was 0.258 µM (active); in the assay on KB-3-1, 2.59 µM (active). The Potency result (in [2]; with HeLa; with JEG-3) was “inactive” each time.

Regarding `CN1C[C@@H]2CN(c3ccc(-c4ccccc4)nn3)C[C@@H]2C1`, the Potency result (in [1]; in assay [2]; in assay [5]; in [3]; in assay [4]; in the assay with CAOV3) was “inactive” throughout. Moreover, the Potency entry in the assay with JEG-3 and in the assay on SKOV3 was “inactive” throughout. Also, in the assay with NIH3T3, the outcome was “inactive”.

As for `COC1C(O)C(C)OC(OC2C(CO)O[C@@H](O[C@@H]3CC4CCC5C(CC[C@]6(C)[C@@H](C7=CC(=O)OC7)CC[C@]56O)[C@@]4(C)[C@H](OC(C)=O)C3)C(O)C2O)C1O` (stereo partly drawn), the Potency in assay [1] was 2.73 µM (active); in assay [3], 2.42 µM (active); in the assay with HeLa it was 10 µM (active). The Potency result in assay [2] is “inactive”. For the same molecule, in the assay on NIH3T3, the outcome was “inactive [at 17.4 µM]”.

Take `CCC1NC(=O)C2C(Cl)C(Cl)CN2C(=O)C(CC)NC(=O)CC(c2ccccc2)NC(=O)C(CO)NC1=O` (stereo not drawn): the Potency result (in assay [1]; in the assay with CAOV3; with HeLa; in the assay on JEG-3) was “inactive” each time. Also, the outcome in the assay on HACAT and in the assay on NIH3T3 was “inactive [at 17.4 µM]” throughout.

For `CC[C@@H](C)[C@@H]1NC(=O)[C@@H]2CCCN2C(=O)[C@@H](CC(O)CCl)OC(=O)CCNC(=O)[C@H](C)N(C)C(=O)[C@H](C(C)C)N(C)C1=O` (stereo partly drawn) (cyclo([NMeA][βAla][X7]P[aIle][NMeV])), the Potency entry (in assay [1]; in assay [2]; in assay [4]; in the assay with JEG-3) was “inactive” each time. Further, the Potency is 0.483 µM (active) in assay [3] and 3.16 µM (active) in the assay on CAOV3.

In the case of `N#Cc1cn([C@@H]2O[C@H](CO)[C@H](O)[C@@H]2O)c2ncnc(N)c12`, the Potency in assay [1] was 0.0206 µM (active); in assay [7] it was 38.3 µM (active); in the assay on KB-3-1, 0.0366 µM (active). Also, the Potency result in assay [2], in assay [5], in assay [6] and in assay [4] was “inactive” throughout. For the same molecule, the activity in assay [8] was -89.8%.

On to `CC(=O)O[C@H]1CC[C@@]2(CI)C(=CC[C@@H]3[C@@H]2CC[C@]2(C)C(=O)CC[C@@H]32)C1`, for which the Potency result (in assay [1]; in assay [2]; in the assay on CRL-7250; in the assay with CAOV3; in the assay with HeLa; with JEG-3) was “inactive” each time. Also, the Potency entry in the assay on SKOV3 is “inactive”. Moreover, in the assay with HACAT, the outcome is “inactive”.

Regarding `C[C@]12CC[C@H](O)C[C@@H]1CC[C@@H]1[C@@H]2CC[C@]2(C)C(=O)CC[C@@H]12`, the Potency entry (in assay [9]; in [1]; in assay [2]; in [3]; in assay [4]; with CAOV3) was “inactive” each time. Also, the Potency result with HeLa, in the assay on JEG-3 and with SKOV3 was “inactive” in each case.
